Screens (PubChem)
NALP1 inh: NALP1 inhibition | S. cerevisiae NALP1/ASC/caspase-1 growth, X-gal OD620, 72 h | inhibition, % at 10 µM | actives 0.61% (n = 280,000) | AID 2071; in the data active means inhibition mostly above about 24%, no sharp cut-off; inactive means mostly below about 32%
tim10-1 inh: inhibits growth of tim10-1 mutant yeast | inhibition, % at 20 µM | actives 2.2% (n = 330,000) | S. cerevisiae tim10-1 ts strain growth, BacTiter-Glo, 24 h;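 active means inhibition of at least 40%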;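 further: mutant grown at 25 °C; 0% = DMSO wells with yeast and 100% = wells holding no yeast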
NALP3 yeast inh: inhibitors of NALP3 inflammasome in yeast. inhibition, % at 10 µM. AID 2825. actives 0.39% (n = 330,000). Yeast reconstituted NLRP3/ASC/caspase-1, beta-gal luminescence, 24 h;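 active means inhibition of 50% or more; inactive means inhibition below 50%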;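 further: plate controls were induced DMSO wells for no effect and uninduced yeast grown without galactose for full effect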
tim23-1 inh: inhibits growth of tim23-1 mutant yeast | actives 1.3% (n = 330,000) | AID 463212 | inhibition, % at 20 µM | S. cerevisiae tim23-1 growth, BacTiter-Glo luminescence, 24 h;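 active means growth inhibition of the mutant yeast at or above 50%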;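 further: temperature-sensitive mutant grown at 25 °C; plate controls were DMSO-treated mutant yeast for no effect and medium wells lacking yeast for full effect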
TIM10 inh: TIM10 yeast growth inhibition. actives 1.4% (n = 330,000). inhibition, % at 10 µM. S. cerevisiae TIM10 strain growth, BacTiter-Glo luminescence, 24 h. AID 463195;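 active means inhibition of 40% or more at the single tested concentration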;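 further: wild-type TIM10 isogenic control strain grown at permissive 25 °C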
tim10 confirm: confirmation of TIM10 yeast growth inhibitors; S. cerevisiae tim10 strain growth, BacTiter-Glo luminescence, 24 h; actives 63% (n = 4,600); AID 463215; inhibition, % at 10 µM; shares compounds with TIM10 inh;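 active means inhibition of yeast growth at or above a set limit in either of two replicates at 10 µM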;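 further: this counterscreen used the strain with wild-type TIM10; 0% = yeast with DMSO and 100% = medium wells lacking yeast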
* = called active by the depositor; / = no result given. Hits are enriched below; roughly 4.1% of the tested compounds scored in any of these assays.

SMILES | NALP1 inh | tim10-1 inh | NALP3 yeast inh | tim23-1 inh | TIM10 inh | tim10 confirm
COc1ccc(NS(=O)(=O)c2cccc(C(=O)N3CCCC3)c2)cc1 | / | 6.4 | 9.1 | -9.4 | -1.4 | /
COc1ccc(C(=O)n2cc(C(=O)c3cc(C)ccc3O)cn2)cc1OC | 21.7 | 19.8 | -9.4 | 47.6 | 25.7 | /
CSc1ccc(S(=O)(=O)NCCCOC(C)C)cc1 | -0.6 | -7.4 | 17.7 | -4.3 | -3.4 | /
Cn1c(=O)n(C)c2cc(/C=C(/C#N)C(=O)NCc3ccco3)ccc21 | 11.6 | 33.5 | 3.6 | 21.0 | 43.4* | 36.7*
CCC(=O)N1CCc2cc(S(=O)(=O)CCC(=O)N3CCN(c4ccc(F)cc4)CC3)ccc21 | 19.1 | 7.0 | 11.8 | 22.9 | -4.3 | /
COc1cc(NC(=O)CSc2cc(C)c3cc(C)cc(C)c3n2)c(C(=O)O)cc1OC | / | 10.1 | -8.8 | 40.2 | 44.7* | 17.9*
CC(=O)NC/C(C)=N\Nc1ccc([N+](=O)[O-])cc1 | 27.9 | 30.8 | 23.4 | 4.7 | 48.7* | -33.2
COc1ccc(C2=NN(C(=O)CCC(=O)O)C(c3ccc(Br)cc3)C2)cc1 (stereo unspecified) | 6.3 | -12.6 | 9.6 | -1.4 | 44.1* | 7.0
COCCNC(=O)/C(C#N)=C/c1ccc(-c2ccc(OC)cc2[N+](=O)[O-])o1 | 1.5 | -12.8 | -8.6 | -8.3 | -5.7 | /
O=S(=O)(CCN1CCCCC1)Oc1ccc(Cl)cc1Cl | 18.1 | 37.5 | 12.1 | 40.9 | 49.9* | 27.1
C(=N\Nc1nc2ccccc2s1)/c1ccco1 | -0.9 | 15.7 | 14.5 | 41.7 | 8.1 | /
COc1ccccc1OCCCN1C(=O)C(=O)c2cccc(C)c21 | 8.8 | 9.5 | 24.4 | 36.8 | 17.7 | /
COc1ccc(OC)c2[nH]c(=O)c(CCNC(=O)c3ccc(Br)o3)cc12 | 5.3 | 24.6 | -14.9 | 17.8 | 47.2* | 12.2
O=C(Nc1ccncc1)c1cn(-c2ccccc2)nc1-c1cccs1 | 9.8 | 34.2 | 21.7 | 17.0 | 43.9* | 53.5*
Nc1cccc2c1C(=O)N(C(=O)/C=C/c1cccc(Br)c1)C2=O | 5.1 | / | / | / | / | /
COc1ccc2[nH]cc(CCNS(=O)(=O)c3ccc(C)cc3)c2c1 | -0.9 | 3.5 | 2.9 | -0.1 | -4.7 | /
COC1=C(Nc2ccc(O)cc2)C(=O)c2ccccc2C1=O | 47.1 | 38.8 | 18.5 | 41.9 | 35.9 | /
O=C(Cc1ccccc1F)Nc1nc(-c2cccs2)cs1 | 14.9 | 15.5 | 4.6 | 27.8 | 47.3* | -2.5
O=C(CCS(=O)(=O)c1ccccc1)Nc1ncc([N+](=O)[O-])s1 | -20.0 | 24.7 | -3.3 | 35.5 | 40.9* | 33.3*
COC(=O)c1[nH]c2cc(OC)ccc2c1NC(=O)CCN1CCCCC1 | 2.2 | -6.1 | 7.8 | -12.3 | 1.1 | /
CCN(C[C@H]1N[C@@](C)(C(=O)OC)[C@H]2C(=O)N(Cc3ccccc3)C(=O)[C@@H]12)C(=O)Nc1ccc(OC)cc1 | / | 4.3 | 13.2 | 11.4 | 3.1 | /
CC(C)n1c(N2CCN(S(=O)(=O)c3cccc([N+](=O)[O-])c3)CC2)nc2ccccc21 | 16.0 | 33.7 | 22.2 | 30.0 | 41.0* | 34.5*
COc1ccccc1Nc1c([N+](=O)[O-])cc(C)cc1[N+](=O)[O-] | 2.1 | -1.3 | 10.5 | -6.2 | -18.9 | /
COCCCn1[nH]c2c3c(ccc2c1=O)C(=O)c1ccccc1C3=O | 20.0 | 32.7 | 4.0 | 41.0 | 41.5* | 47.1*
CCCN(C(=O)Cn1ncc2c(=O)oc3ccccc3c21)c1cccc(C)c1 | 19.0 | 32.8 | -7.0 | 31.3 | 40.9* | 16.4
SMILES | NALP1 inh | tim10-1 inh | NALP3 yeast inh | tim23-1 inh | TIM10 inh | tim10 confirm
O=C(Nc1ccc(OC(F)F)cc1)c1cc[n+]([O-])cc1 | 21.4 | -18.5 | 1.3 | -5.7 | 10.2 | /
Cc1ccc(C2CC2c2n[nH]c(=S)n2-c2ccc(Cl)cc2)cc1 (stereo unspecified) | -8.2 | 27.3 | 39.5 | 31.4 | 50.9* | 41.6*
O=C(C#Cc1cccc([N+](=O)[O-])c1)c1ccccc1 | -10.3 | 28.8 | -48.7 | -20.0 | 80.0* | 83.1*
CC(=O)Nc1ccc(NS(=O)(=O)c2ccc(-c3cnc(C4CC4)o3)cc2)cc1 | 11.3 | 12.3 | 14.0 | 12.1 | -1.1 | /
O=C(Cn1cnc2ccccc2c1=O)c1ccc2c(c1)OCCO2 | 5.7 | 26.2 | 44.6 | 49.8 | 44.6* | 34.2*
Cc1ccc(/C=C/c2ccc3cccc(O)c3n2)s1 | -1.6 | 14.7 | 17.3 | 6.2 | -10.1 | /
NC(=O)CC[C@H](NC(=O)OCc1ccccc1)C(=O)OCc1ccc(Cl)cc1 | -0.4 | 15.3 | 18.7 | 13.9 | 45.5* | -10.1
COc1ccc2[nH]c(C)c(CCNC(=S)Nc3ccc(C)cc3)c2c1 | 35.6 | 39.6 | 4.7 | 25.1 | 40.4* | 19.0
CCN1CCN(c2nnc(-c3ccccc3)c3ccccc23)CC1 | 1.7 | -4.6 | 5.0 | -2.5 | 11.4 | /
Cc1occc1C(=O)N/N=C/C=C/c1ccccc1 | -15.6 | -24.6 | 5.2 | 26.8 | -27.4 | /
COCCN(C(=O)CSc1nnc(-c2ccc(C(C)(C)C)cc2)n1N)c1c(N)n(CC(C)C)c(=O)[nH]c1=O | / | 23.1 | 3.3 | 7.5 | 4.0 | /
Nc1nc2nc(-c3ccccc3)cc(C(F)(F)F)c2s1 | 18.6 | 4.9 | -17.0 | 47.3 | 47.2* | 39.5*
Cc1ccc(S(=O)(=O)N(C)CC(=O)O/N=C(\N)c2ccccn2)cc1 | 10.1 | 16.3 | -0.3 | 15.5 | 0.1 | /
CCn1c(COc2cccc(C)c2C)nnc1SCC(=O)Nc1cc(C)on1 | -10.7 | -11.3 | 11.1 | -13.3 | -7.8 | /
O=C/C=C/c1coc2ccc3ccccc3c2c1=O | -7.5 | 24.4 | 27.8 | 40.2 | 7.3 | /
O=S1(=O)N=C(N2CCCC2)c2ccccc21 | 20.7 | 5.8 | 11.8 | -7.3 | 0.1 | /
Cc1c(CN2CCC(CO)(CCOc3ccccc3)CC2)[nH]c2c(Cl)cccc12 | 11.4 | -40.3 | 20.3 | -21.9 | 44.2* | 15.6
CCCC(=O)Nc1ccccc1Sc1ncnc2scc(-c3ccccc3)c12 | 19.9 | 27.8 | 15.6 | 47.0 | 46.6* | 50.8*
Cc1cccc(NC(=S)N/N=C(\c2ccccc2)C(C)C)c1 | -1.5 | 38.7 | 15.8 | 40.0 | 54.0* | 40.0*
C=CCN(CC=C)C(=S)NC(=O)/C=C/c1ccc(OC)cc1 | 1.5 | 20.2 | 18.1 | 44.9 | 44.4* | 10.9
COc1cccc(-c2nn(C)c3sc(C(=O)NCc4ccc(C)cc4)cc23)c1 | -2.0 | 17.5 | 15.4 | 7.0 | 20.9 | /
O=C(NNC(=S)NC1CCCCC1)c1cccc(S(=O)(=O)Nc2ccccc2Cl)c1 | 7.9 | 27.5 | 8.1 | 20.6 | 40.9* | 41.4*
CCOc1ccc(NC(=S)Nc2cc(OC)c(Cl)cc2OC)cc1 | 25.8 | 35.5 | 11.5 | 30.1 | 40.3* | 5.0
